PubChem BioAssay AID2561 (National Center for Advancing Translational Sciences (NCATS), 2010)
“And” between values parts separate entries of the source, which are not always exact repeats. Equal values may be shown once. Inconclusive results are not listed. A call without a number means that no potency is given here. The source made the active and inactive calls. The call rests on the fitted dose curve; in most records, active means well fitted inhibition curve with a large enough effect; inconclusive means small, poorly fitted or top-dose-only effect, or effect the other way; inactive means flat fitted curve, though single readings scatter.

Target: Pyruvate kinase (Leishmania mexicana) (UniProt Q27686)
Sequence (Q27686 whole entry, looked up): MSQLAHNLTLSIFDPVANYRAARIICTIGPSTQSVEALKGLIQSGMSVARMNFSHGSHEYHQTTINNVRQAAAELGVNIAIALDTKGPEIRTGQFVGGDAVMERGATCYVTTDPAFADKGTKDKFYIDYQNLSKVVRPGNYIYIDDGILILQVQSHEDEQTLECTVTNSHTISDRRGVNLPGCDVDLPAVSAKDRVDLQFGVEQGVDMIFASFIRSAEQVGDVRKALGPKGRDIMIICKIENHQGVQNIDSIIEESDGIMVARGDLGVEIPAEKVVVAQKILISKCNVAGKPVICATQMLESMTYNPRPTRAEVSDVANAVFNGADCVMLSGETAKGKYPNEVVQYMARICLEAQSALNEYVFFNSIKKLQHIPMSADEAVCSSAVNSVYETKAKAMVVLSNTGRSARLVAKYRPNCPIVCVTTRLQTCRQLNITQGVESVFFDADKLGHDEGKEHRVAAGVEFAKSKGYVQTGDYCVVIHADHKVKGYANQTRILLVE
Test: Confirmation Assay for Inhibitors of Leishmania Mexicana Pyruvate Kinase (LmPK): for Probe SAR
Conditions: purified LmPK, ATP generation, Kinase-Glo luminescence; series mostly up to 57.5 µM
Text: NIH Chemical Genomics Center [NCGC] Malcolm Walkinshaw, Hugh Morgan, Linda Gilmore University of Edinburgh, UK MLPCN Grant: 1 R03 MH085697-01 NCGC Assay Overview: Pyruvate kinase (L. Mexicana) (LmPK) enzyme was supplied as a highly purified (>95% pure) sulphate-free preparation from University of Edinburgh, UK and assayed for its ability to generate ATP from ADP using phosphoenolpyruvate (PEP) as a substrate. ATP generation was detected in a coupled reaction by luciferase-mediated luminescence, an ATP-dependent process. Pyruvate kinase substrates, PEP and ADP, were present in the assay at Km and approximately 10-fold below Km respectively. The enzyme was assayed at an intermediate level of activity to screen for both inhibitors and activators.
NCGC Assay Protocol Summary: Three uL of enzyme mix (kept on ice) in assay buffer (50 mM Imidazole pH7.2, 50 mM KCl, 7 mM MgCl2, 0.01% Tween 20, 0.05% BSA) containing PEP (0.5 mM final concentration) and LmPK (0.1 nM final concentration) was dispensed into white solid bottom 1,536 well microtiter plates. 23 nL of compound were delivered by a pin tool and 1 uL of ADP mix in assay buffer (r.t; 0.1 mM final ADP concentration) was added. Plates were incubated at room temperature for 1 hour. Two uL of detection mix (Kinase-Glo, Promega; at 4 degree Celsius protected from light) was added and luminescence read by a ViewLux (Perkin Elmer) at 1 second exposure/plate. Data were normalized to the uninhibited and AC100 inhibition (no enzyme). To monitor activation, the first column contained a five-fold concentration of LmPK (0.5 nM).
Potency means the concentration at half of the fitted maximal effect.

| Compound | Potency |
| --- | --- |
| O=C(O)c1ccccc1SC1=NS(=O)(=O)c2ccccc21 | 4.61 µM (active) and 8.91 µM (active) |
| COc1ccc(O)cc1 | inactive |
| O=S1(=O)N=C(Oc2cccc3ccccc23)c2ccccc21 | 4.11 µM (active) |
| Cc1ccc(C)c(OC2=NS(=O)(=O)c3ccccc32)c1 | 2.59 µM (active) |
| O=S(=O)(c1ccc2c(c1)OCCO2)N1CCN(S(=O)(=O)c2c(F)cccc2F)CC1 | inactive |
| COc1cccc(Cn2ncc3c4sc(S(C)=O)cc4n(C)c3c2=O)c1 (stereo not given) | inactive |
| Cc1cc(C)n2c(Nc3ccccc3)c(-c3ccc(C)o3)nc2n1 | inactive |
| Cc1nc(-c2ccc(S(=O)(=O)Nc3ccc(C)c(C)c3)s2)cs1 | inactive |
| Cc1ccc(Nc2c(-c3ccc(C)o3)nc3cccc(C)n23)cc1 | inactive |
| O=C(O)c1ccccc1OC1=NS(=O)(=O)c2ccccc21 | 1.63 µM (active) |
| COc1cccc(N2C(=O)c3ccccc3C2=O)n1 | inactive |
| O=C1CCc2cc(S(=O)(=O)NCc3ccccc3)ccc2N1 | inactive |
| Cc1ccc(NS(=O)(=O)c2ccc3c(c2)oc(=O)n3C)cc1C | inactive |
| COc1ccc(N2C(=O)c3ccccc3S2(=O)=O)cc1 | inactive |
| O=S1(=O)N=C(Oc2cccc(-c3ccccc3)c2)c2ccccc21 | 3.26 µM (active) |
| Cc1ccc(NS(=O)(=O)c2cccc(C(=O)O)c2)cc1C | inactive |
| Cc1ccc(Nc2c(-c3ccc(C)s3)nc3cccc(C)n23)cc1 | inactive |
| Cc1ccc(Nc2c(-c3ccsc3)nc3cccc(C)n23)cc1 | inactive |
| Cc1ccc(C)c(O)c1 | inactive |
| Cc1ccn2c(NCc3ccco3)c(-c3ccccc3)nc2c1 | inactive |

| Compound | Potency |
| --- | --- |
| Cc1sc(C)c2c1C(=O)NS2(=O)=O | inactive |
| O=C1c2ccccc2C(=O)N1c1noc2ccccc12 | inactive |
| Cc1ccc2nc(-c3ccc(C)o3)c(Nc3ccc(Cl)cc3)n2c1 | inactive |
| Cc1ccc(NS(=O)(=O)c2ccc(Cl)cc2)cc1C | inactive |
| COc1cc(N2C(=O)c3ccccc3C2=O)c2ncccc2c1 | inactive |
| O=C1c2ccccc2C(=O)N1Cc1ccccc1 | inactive |
| Cc1cc(C)c2[nH]c(C3C(=O)c4ccccc4C3=O)cc(=O)c2c1 | inactive |
| Cc1ccc2nc(-c3ccc(C)o3)c(Nc3ccc(F)cc3)n2c1 | inactive |
| Cc1scc2c1C(=O)NS2(=O)=O | inactive |
| CCOc1ccc2c(c1)C(=O)C(c1cc(=O)c3ccccc3[nH]1)C2=O (stereo not given) | inactive |
| Cc1ccc(-c2nc3ccc(Cl)cn3c2Nc2ccccc2)o1 | inactive |
| Cc1ccc(NS(=O)(=O)c2cc3c(cc2N2CCCCC2)NC(=O)CC3)cc1C | inactive |
| Cc1ccc(NS(=O)(=O)c2ccc3c(c2)CCC(=O)N3)cc1 | inactive |
| O=C1c2ccccc2C(=O)N1C1CCCCC1 | inactive |
| N#Cc1cccnc1SC1=NS(=O)(=O)c2ccccc21 | 16.3 µM (active) |
| O=S1(=O)N=C(Oc2ccccc2C(F)(F)F)c2ccccc21 | 6.51 µM (active) |
| CC(C)c1ccccc1SC1=NS(=O)(=O)c2ccccc21 | 1.83 µM (active) |
| COC(=O)c1ccccc1S(=O)(=O)Nc1ccc(OC)cc1 | inactive |
| CC(C)(C)c1ccc(SC2=NS(=O)(=O)c3ccccc32)cc1 | 3.26 µM (active) |
| O=C1CCc2cc(S(=O)(=O)Nc3ccc4c(c3)OCCO4)ccc2N1 | inactive |
